Several values for one entry are separate records, joined by “and”; a condition that tells them apart may be missing. Equal values may be shown once. Inconclusive results are not listed. More than one record can exist for a structure, and the calls need not agree. Activity calls are given as the source filed them. How the source made its calls, unless noted: active means hit-call score of the fitted dose curve at least 0.9, where 1 is the maximum; inactive means score below 0.9.
Legend:
[1] = biological target: Oxysterols receptor LXR-alpha (Homo sapiens) (UniProt Q13133); assay: ATG_LXRa_TRANS: Attagene TRANS-FACTORIAL HepG2 Assay for human Liver X Receptor alpha (LXRa) (AID 2282980; active means hit-call score of the fitted dose curve at least 0.9, where 1 is the maximum); conditions: HepG2 Attagene TRANS reporter, LXRa transactivation
Oxysterols receptor LXR-alpha (Homo sapiens), sequence (Q13133 whole entry, looked up, the tested form may be a part): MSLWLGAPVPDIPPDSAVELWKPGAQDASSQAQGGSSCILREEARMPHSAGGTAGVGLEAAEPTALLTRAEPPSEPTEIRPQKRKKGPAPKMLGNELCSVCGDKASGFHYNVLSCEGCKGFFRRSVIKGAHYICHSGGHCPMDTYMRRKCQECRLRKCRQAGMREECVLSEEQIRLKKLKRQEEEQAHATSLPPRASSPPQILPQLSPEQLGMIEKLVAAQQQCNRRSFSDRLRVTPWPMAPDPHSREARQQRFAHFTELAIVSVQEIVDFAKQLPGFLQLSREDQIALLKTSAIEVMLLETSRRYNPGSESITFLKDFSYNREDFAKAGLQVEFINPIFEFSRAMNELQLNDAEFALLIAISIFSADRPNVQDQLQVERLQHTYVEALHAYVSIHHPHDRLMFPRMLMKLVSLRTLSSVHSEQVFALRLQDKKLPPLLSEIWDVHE
In short: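 In this multiplexed TRANS system, compounds act on HepG2 cells carrying GAL4-UAS reporter units and a receptor-GAL4 fusion for 24 h. Induced reporter RNA is amplified, fluorescently labelled and sized by capillary electrophoresis, with DMSO as baseline.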

[2] = biological target: Oxysterols receptor LXR-beta (Homo sapiens) (UniProt P55055); assay: ATG_LXRb_TRANS: Attagene TRANS-FACTORIAL HepG2 Assay for human Liver X Receptor beta (LXRb) (AID 2282981; active means hit-call score of the fitted dose curve at least 0.9, where 1 is the maximum); conditions: HepG2 Attagene TRANS GAL4-LXRb reporter, mRNA
Oxysterols receptor LXR-beta (Homo sapiens), sequence (P55055 whole entry, looked up, the tested form may be a part): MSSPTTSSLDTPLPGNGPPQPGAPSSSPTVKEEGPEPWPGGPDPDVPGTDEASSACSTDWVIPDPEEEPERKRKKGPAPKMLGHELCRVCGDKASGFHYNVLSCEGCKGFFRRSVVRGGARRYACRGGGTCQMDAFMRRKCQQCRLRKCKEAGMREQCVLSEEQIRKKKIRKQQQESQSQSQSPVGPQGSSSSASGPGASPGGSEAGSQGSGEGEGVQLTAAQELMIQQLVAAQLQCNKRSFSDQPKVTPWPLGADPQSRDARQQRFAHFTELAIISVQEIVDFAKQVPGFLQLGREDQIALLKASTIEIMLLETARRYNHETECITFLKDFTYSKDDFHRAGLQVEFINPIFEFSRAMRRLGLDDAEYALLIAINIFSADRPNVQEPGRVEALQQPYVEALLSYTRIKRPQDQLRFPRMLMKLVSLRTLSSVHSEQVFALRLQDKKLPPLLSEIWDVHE
In short: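 After 24 h chemical treatment of transfected HepG2 cells carrying exogenous NR-Gal4 chimeras, reporter mRNA was quantified by fluorescent RT-PCR and capillary electrophoresis; activity taken as increase over DMSO controls.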

[3] = biological target: Hepatocyte nuclear factor 4-alpha (Homo sapiens) (UniProt P41235); assay: ATG_HNF4a_TRANS: Attagene TRANS-FACTORIAL HepG2 Assay for human Hepatocyte Nuclear Factor 4 alpha (HNF4a) (AID 2282982; active means hit-call score of the fitted dose curve at least 0.9, where 1 is the maximum); conditions: HepG2 HNF4a transactivation reporter, mRNA readout
Hepatocyte nuclear factor 4-alpha (Homo sapiens), sequence (P41235 whole entry, looked up, the tested form may be a part): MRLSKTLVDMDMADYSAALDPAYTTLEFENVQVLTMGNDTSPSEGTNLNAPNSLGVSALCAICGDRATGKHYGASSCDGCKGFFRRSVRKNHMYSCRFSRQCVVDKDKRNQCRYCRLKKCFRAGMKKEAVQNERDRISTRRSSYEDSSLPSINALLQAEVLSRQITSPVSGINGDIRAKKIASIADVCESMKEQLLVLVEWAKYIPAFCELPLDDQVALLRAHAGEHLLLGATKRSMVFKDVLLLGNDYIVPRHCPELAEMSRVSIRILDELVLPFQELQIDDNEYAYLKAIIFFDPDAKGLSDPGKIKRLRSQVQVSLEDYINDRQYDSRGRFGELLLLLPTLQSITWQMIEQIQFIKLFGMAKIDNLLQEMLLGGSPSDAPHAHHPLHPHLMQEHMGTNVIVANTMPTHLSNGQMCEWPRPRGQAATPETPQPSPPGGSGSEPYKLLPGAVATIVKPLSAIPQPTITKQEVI
In short: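 Activity of an exogenous HNF4a–Gal4 fusion scored as induced GAL4-UAS reporter transcripts after 24 h chemical exposure of transfected human HepG2 cells. Read-out via RT-PCR with 6-FAM labelling and capillary electrophoresis; rise over DMSO baseline.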

[4] = biological target: Transcriptional activator Myb (Homo sapiens) (UniProt P10242); assay: ATG_Myb_CIS: Attagene CIS-FACTORIAL HepG2 Assay for human Myeloblastosis (Myb) Proto-Oncogene Transcription Factor (AID 2282986); conditions: HepG2 Attagene CIS-FACTORIAL Myb reporter transcription; actives raise or lower the signal
Transcriptional activator Myb (Homo sapiens), sequence (P10242 whole entry, looked up): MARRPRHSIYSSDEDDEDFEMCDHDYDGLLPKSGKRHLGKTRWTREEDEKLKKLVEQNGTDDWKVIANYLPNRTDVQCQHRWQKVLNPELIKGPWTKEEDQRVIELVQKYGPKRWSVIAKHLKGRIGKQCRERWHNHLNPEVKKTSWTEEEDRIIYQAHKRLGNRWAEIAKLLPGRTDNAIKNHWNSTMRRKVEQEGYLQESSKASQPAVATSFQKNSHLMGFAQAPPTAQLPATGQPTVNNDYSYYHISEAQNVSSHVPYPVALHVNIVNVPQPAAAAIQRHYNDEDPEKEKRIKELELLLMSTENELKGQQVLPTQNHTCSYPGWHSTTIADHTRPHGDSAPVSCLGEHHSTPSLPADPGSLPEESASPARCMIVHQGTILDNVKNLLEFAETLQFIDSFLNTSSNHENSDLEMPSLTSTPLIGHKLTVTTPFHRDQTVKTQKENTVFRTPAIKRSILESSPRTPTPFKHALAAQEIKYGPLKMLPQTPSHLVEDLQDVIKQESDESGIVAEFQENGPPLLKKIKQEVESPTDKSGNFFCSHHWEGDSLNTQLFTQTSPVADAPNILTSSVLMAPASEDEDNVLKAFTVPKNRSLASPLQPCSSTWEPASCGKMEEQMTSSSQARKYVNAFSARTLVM
In short: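 Using HepG2 liver cells bearing transiently transfected cis-promoter reporter constructs, the assay measures induction or loss of reporter mRNA after 24 hours of dosing. Detection used fluorescently labeled RT-PCR products separated by capillary electrophoresis.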

[5] = biological target: Nuclear respiratory factor 1 (Homo sapiens) (UniProt Q16656); assay: ATG_NRF1_CIS: Attagene CIS-FACTORIAL HepG2 Assay for human Nuclear Respiratory Factor 1 (NRF1) Orphan Gene (AID 2282987); conditions: HepG2 NRF1 cis-element reporter, Attagene multiplex; actives raise or lower the signal
Nuclear respiratory factor 1 (Homo sapiens), sequence (Q16656 whole entry, looked up): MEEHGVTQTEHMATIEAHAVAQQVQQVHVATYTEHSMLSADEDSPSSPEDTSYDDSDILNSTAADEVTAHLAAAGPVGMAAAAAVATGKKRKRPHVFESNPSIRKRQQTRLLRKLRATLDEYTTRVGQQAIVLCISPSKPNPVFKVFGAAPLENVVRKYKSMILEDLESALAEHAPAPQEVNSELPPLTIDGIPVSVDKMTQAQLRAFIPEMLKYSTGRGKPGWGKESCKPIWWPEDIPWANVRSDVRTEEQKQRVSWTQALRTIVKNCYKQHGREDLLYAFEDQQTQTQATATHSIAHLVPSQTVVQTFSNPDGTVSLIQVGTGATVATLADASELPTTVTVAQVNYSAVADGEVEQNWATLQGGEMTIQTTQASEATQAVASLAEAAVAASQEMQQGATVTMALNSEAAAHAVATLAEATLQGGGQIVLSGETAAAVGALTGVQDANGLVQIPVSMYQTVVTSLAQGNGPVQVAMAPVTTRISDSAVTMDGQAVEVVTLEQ
In short: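 Reporter mRNA induction or loss in HepG2 cells after 24 h dosing; cis-regulated reporter constructs report endogenous transcription-factor activity. Quantified by RT-PCR/capillary electrophoresis fluorescence, DMSO-referenced.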

[6] = biological target: Myc proto-oncogene protein (Homo sapiens) (UniProt P01106); assay: ATG_Myc_CIS: Attagene CIS-FACTORIAL HepG2 Assay for human Myelocytomatosis (Myc) Proto-Oncogene Transcription Factor (AID 2282990); conditions: HepG2, Attagene cis-reporter transcription factor activity; actives raise or lower the signal
Myc proto-oncogene protein (Homo sapiens), sequence (P01106 whole entry, looked up, the tested form may be a part): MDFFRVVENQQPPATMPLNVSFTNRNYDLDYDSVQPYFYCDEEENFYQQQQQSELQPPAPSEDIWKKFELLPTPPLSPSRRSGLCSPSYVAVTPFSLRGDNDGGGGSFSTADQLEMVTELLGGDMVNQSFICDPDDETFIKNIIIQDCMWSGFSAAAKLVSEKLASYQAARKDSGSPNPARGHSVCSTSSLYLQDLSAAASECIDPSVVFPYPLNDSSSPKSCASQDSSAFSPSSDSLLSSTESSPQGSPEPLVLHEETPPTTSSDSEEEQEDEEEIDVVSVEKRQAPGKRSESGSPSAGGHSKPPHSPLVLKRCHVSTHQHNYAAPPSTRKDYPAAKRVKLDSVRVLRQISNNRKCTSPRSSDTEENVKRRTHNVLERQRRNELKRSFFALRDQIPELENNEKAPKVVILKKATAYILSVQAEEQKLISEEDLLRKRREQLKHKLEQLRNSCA
In short: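 After 24 h chemical treatment of HepG2 cells carrying multiplexed cis-regulated reporter constructs, reporter transcripts quantified by RT-PCR and capillary electrophoresis of fluorescent fragments. Gain or loss fitted against DMSO baseline.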

[7] = ATG_NF_kB_CIS: Attagene CIS-FACTORIAL HepG2 Assay for human Nuclear Factor Kappa B (NF-kB) (AID 2282991); conditions: HepG2 Attagene cis-factorial NF-kB reporter mRNA; actives raise or lower the signal
In short: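 DMSO served as negative control and baseline for bidirectional curve fitting. Transiently transfected HepG2 cells were dosed for 24 h, then reporter transcripts were measured by RT-PCR with capillary electrophoresis detection.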

[8] = ATG_NRF2_ARE_CIS: Attagene CIS-FACTORIAL HepG2 Assay for human Nuclear Factor Erythroid 2 Related Factor 2 (NFR2) response to Antioxidant Response Elements (ARE) (AID 2282992); conditions: HepG2 Attagene ARE/NRF2 reporter, transcription factor activity; actives raise or lower the signal;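 on AC50: reporter mRNA level measured by RT-PCR and capillary electrophoresis fluorescence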
In short: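 Endogenous transcription factor activity in human liver HepG2 cells is tracked via a cis-element-driven reporter within a multiplexed set. mRNA induction is read by RT-PCR and capillary electrophoresis after 24 h, with DMSO as baseline.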

[9] = ATG_Oct_MLP_CIS: Attagene CIS-FACTORIAL HepG2 Assay for human Octamer-Binding Transcription Factor (Oct) (AID 2282993); conditions: HepG2 Attagene cis-factorial Oct reporter, mRNA; actives raise or lower the signal
In short: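 Transient MRTU transfection of HepG2 → 24 h compound treatment → RNA isolation, reverse transcription, PCR → 6-FAM primer extension, HpaI digest → capillary electrophoresis. Activity fitted both directions against DMSO.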

[10] = biological target: Cellular tumor antigen p53 (Homo sapiens) (UniProt P04637); assay: ATG_p53_CIS: Attagene CIS-FACTORIAL HepG2 Assay for human p53 Transcription Factor (AID 2282994); conditions: HepG2 p53 cis-element reporter, Attagene mRNA; actives raise or lower the signal
Cellular tumor antigen p53 (Homo sapiens), sequence (P04637 whole entry, looked up, the tested form may be a part): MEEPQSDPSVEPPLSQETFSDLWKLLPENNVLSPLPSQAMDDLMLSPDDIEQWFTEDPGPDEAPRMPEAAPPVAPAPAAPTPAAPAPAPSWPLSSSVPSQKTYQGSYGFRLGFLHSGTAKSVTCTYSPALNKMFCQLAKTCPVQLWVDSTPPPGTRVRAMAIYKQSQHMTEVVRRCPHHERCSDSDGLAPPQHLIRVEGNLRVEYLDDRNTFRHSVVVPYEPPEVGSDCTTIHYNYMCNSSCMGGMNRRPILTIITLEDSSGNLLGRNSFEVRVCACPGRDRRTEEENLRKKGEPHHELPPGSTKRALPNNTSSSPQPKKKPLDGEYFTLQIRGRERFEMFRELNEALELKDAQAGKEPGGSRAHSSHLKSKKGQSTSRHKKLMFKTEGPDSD
In short: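 Steps: transfect HepG2 with multiplexed cis reporter constructs; dose chemicals 24 h; extract RNA, reverse-transcribe, PCR-amplify reporter sequences; FAM-label, HpaI-digest, resolve fragments by CE. Activity fitted both directions relative to DMSO.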

[11] = BSK_3C_TissueFactor: BioMAP Diversity Plus: 3C Assay for Tissue Factor Biomarker Activity (AID 2282997); conditions: BioMAP 3C HUVEC, tissue factor biomarker readout; actives raise or lower the signal
In short: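 In this endothelial system, HUVEC are treated for 24 h and Tissue Factor is assessed by ELISA, normalised to DMSO.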

[12] = BSK_3C_uPAR: BioMAP Diversity Plus: 3C Assay for Urokinase-type plasminogen activator receptor (uPAR) Biomarker Activity (AID 2282998); conditions: BioMAP 3C HUVEC, uPAR biomarker ELISA; actives raise or lower the signal
In short: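 ELISA readout of uPAR on human vascular endothelium (umbilical vein primary cells), taken 24 h after chemical dosing. Increases and decreases are both fitted relative to DMSO vehicle.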

[13] = BSK_3C_VCAM1: BioMAP Diversity Plus: 3C Assay for Vascular cell adhesion molecule 1 (VCAM1) Biomarker Activity (AID 2282999); conditions: BioMAP 3C HUVEC, VCAM1 ELISA, cytokine-stimulated; actives raise or lower the signal
In short: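 Activity fitted in both directions relative to DMSO, with ELISA measurement of the surface marker on primary HUVEC (3C) at 24 h post-treatment; parallel SRB staining (0.1% SRB, TCA-fixed, 560 nm) flagged overt cytotoxicity.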

[14] = BSK_4H_Eotaxin3: BioMAP Diversity Plus: 4H Assay for Eotaxin 3 Biomarker Activity (AID 2283000); conditions: primary human endothelial cells (HUVEC); actives raise or lower the signal
In short: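 ELISA quantitation of CCL26 (Eotaxin-3) protein from chemically dosed human vascular endothelial cells at 24 h; increases and decreases both scored relative to DMSO-treated baseline.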

[15] = biological target: Glucocorticoid receptor (Homo sapiens) (UniProt P04150); assay: ATG_GR_TRANS: Attagene TRANS-FACTORIAL HepG2 Assay for human Glucocorticoid Receptor (GR) (AID 2282978; active means hit-call score of the fitted dose curve at least 0.9, where 1 is the maximum;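 further: activators score as hits since higher reporter transcript over DMSO is fitted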); conditions: HepG2 Attagene TRANS GR reporter, mRNA transcription
Glucocorticoid receptor (Homo sapiens), sequence (P04150 whole entry, looked up, the tested form may be a part): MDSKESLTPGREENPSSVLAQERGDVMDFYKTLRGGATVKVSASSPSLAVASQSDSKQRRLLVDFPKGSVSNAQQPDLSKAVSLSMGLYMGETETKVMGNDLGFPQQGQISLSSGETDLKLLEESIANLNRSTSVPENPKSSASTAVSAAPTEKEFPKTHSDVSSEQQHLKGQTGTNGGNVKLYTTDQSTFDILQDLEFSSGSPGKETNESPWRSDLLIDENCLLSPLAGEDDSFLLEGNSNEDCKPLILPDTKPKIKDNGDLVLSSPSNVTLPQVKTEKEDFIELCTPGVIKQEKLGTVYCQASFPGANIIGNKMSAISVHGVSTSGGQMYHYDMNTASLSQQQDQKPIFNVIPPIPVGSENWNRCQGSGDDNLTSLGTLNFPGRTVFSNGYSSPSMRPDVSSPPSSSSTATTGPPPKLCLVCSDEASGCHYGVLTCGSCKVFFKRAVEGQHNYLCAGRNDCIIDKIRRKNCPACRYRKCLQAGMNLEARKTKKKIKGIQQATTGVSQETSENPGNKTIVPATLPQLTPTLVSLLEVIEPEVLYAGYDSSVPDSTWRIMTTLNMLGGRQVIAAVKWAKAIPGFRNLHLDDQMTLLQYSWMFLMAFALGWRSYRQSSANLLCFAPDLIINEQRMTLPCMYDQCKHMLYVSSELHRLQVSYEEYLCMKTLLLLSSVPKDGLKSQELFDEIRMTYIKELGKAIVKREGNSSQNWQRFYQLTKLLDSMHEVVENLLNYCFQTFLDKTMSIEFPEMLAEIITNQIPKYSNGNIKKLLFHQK
In short: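 Transiently transfected HepG2 cells express chimeric NR-GAL4 proteins acting on GAL4-UAS reporter units. Compounds are applied for 24 h. mRNA induction over DMSO is measured by capillary electrophoresis.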

[16] = ATG_M_06_TRANS: Attagene TRANS-FACTORIAL HepG2 Assay for M06 Transcription Factor (Internal Marker) (AID 2282983; active means hit-call score of the fitted dose curve at least 0.9, where 1 is the maximum;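 further: reporter transcript level by RT-PCR then capillary electrophoresis fluorescence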); conditions: HepG2 Attagene TRANS M06 internal marker reporter
In short: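 Multi-reporter-transfected HepG2, 24 h treatment; reporter transcripts quantified via RT-PCR, primer-extension labelling and CE. DMSO-normalized gain-of-signal fit.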

[17] = ATG_M_32_TRANS: Attagene TRANS-FACTORIAL HepG2 Assay for M32 Transcription Factor (Internal Marker) (AID 2282984; active means hit-call score of the fitted dose curve at least 0.9, where 1 is the maximum;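 further: transcript level of a background control reporter unit measured by RT-PCR and capillary electrophoresis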); conditions: HepG2 Attagene TRANS M32 internal marker reporter
In short: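 Internal background reporter in transfected HepG2: after 24 h chemical exposure, RNA reverse-transcribed, reporter cDNA amplified, fluorescently labelled and HpaI-cut, then sized by capillary electrophoresis. Gain of signal fitted against DMSO control.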

[18] = biological target: Nuclear receptor subfamily 4 group A member 2 (Homo sapiens) (UniProt P43354); assay: ATG_NURR1_TRANS: Attagene TRANS-FACTORIAL HepG2 Assay for human Nuclear Receptor Related Protein 1 (NURR1) (AID 2282985; active means hit-call score of the fitted dose curve at least 0.9, where 1 is the maximum); conditions: HepG2 Attagene TRANS reporter, mRNA readout
Nuclear receptor subfamily 4 group A member 2 (Homo sapiens), sequence (P43354 whole entry, looked up, the tested form may be a part): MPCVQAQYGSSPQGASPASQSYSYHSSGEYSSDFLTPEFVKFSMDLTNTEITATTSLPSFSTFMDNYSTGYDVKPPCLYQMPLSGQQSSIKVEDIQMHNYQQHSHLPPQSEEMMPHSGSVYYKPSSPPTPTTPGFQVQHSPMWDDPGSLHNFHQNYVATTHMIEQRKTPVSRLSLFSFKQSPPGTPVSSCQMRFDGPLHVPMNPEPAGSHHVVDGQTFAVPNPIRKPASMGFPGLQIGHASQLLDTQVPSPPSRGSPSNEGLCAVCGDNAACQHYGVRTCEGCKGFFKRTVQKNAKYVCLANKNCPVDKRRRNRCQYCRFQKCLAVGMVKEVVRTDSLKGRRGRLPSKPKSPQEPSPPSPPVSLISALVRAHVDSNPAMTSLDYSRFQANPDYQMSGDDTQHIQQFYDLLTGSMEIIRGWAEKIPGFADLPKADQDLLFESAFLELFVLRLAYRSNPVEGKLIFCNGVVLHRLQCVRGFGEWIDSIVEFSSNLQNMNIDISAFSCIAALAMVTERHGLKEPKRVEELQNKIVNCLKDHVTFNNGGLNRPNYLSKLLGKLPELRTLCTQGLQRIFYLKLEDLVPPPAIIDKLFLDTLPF
In short: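 Reporter transcript induction, measured by RT-PCR with fluorescent labelling, HpaI digestion and capillary electrophoresis, after 24 hr dosing of human HepG2 cells transiently expressing an exogenous NR-Gal4 fusion with GAL4-UAS-driven reporters; DMSO as baseline.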

[19] = ATG_NFI_CIS: Attagene CIS-FACTORIAL HepG2 Assay for human Nuclear Factor I (NFI) (AID 2282989); conditions: HepG2 cis-regulatory reporter, NFI response element transcription; actives raise or lower the signal
In short: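 Transient MRTU transfection of HepG2 → 24 h chemical dosing → total RNA, oligo(dT) RT → PCR, 6-FAM primer extension, HpaI cut → capillary electrophoresis. Endpoint fitted bidirectionally relative to DMSO.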

[20] = biological target: Bile acid receptor (Homo sapiens) (UniProt Q96RI1); assay: ATG_FXR_TRANS: Attagene TRANS-FACTORIAL HepG2 Assay for Farnesoid X Receptor (FXR) (AID 2282979; active means hit-call score of the fitted dose curve at least 0.9, where 1 is the maximum;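 further: hits raise reporter mRNA above DMSO so AC50 marks FXR activation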); conditions: HepG2 Attagene TRANS FXR-GAL4 reporter transcription
In short: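 After 24 h chemical treatment of transfected HepG2 cells, GAL4-UAS reporter transcripts driven by an exogenous FXR-GAL4 fusion were measured by RT-PCR and capillary electrophoresis. Increases over DMSO were fitted.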

Measured: AC50

N#Cc1cc(Br)c(O)c(Br)c1
active: [8] 26.7 µM | [9] 40.1 µM | [12] 32.5 µM
not listed: [15] | [16] | [17] | [18] | [19] | [20]
inactive: all other assays above

O=C(O)c1nc(Cl)ccc1Cl
not listed: [3] | [7] | [20]
inactive: all other assays above

CCON=C(CC)C1=C(O)CC(c2c(C)cc(C)cc2C)CC1=O (centres undefined)
not listed: [3] | [15] | [18] | [19] | [20]
inactive: all other assays above

CS/C(C)=N/OC(=O)N(C)SN(C)C(=O)O/N=C(\C)SC
active: [11] 15.9 µM | [12] 28.6 µM | [13] 24.6 µM | [14] 29.2 µM
not listed: [3] | [15] | [16] | [19] | [20]
inactive: all other assays above

Cc1c(F)c(F)c(COC(=O)C2C(/C=C(\Cl)C(F)(F)F)C2(C)C)c(F)c1F (centres undefined)
not listed: [16] | [19] | [20]
inactive: all other assays above

CCOC(=O)C(Cl)Cc1cc(-n2nc(C)n(C(F)F)c2=O)c(F)cc1Cl (centres undefined)
not listed: [3] | [18] | [19] | [20]
inactive: all other assays above

O=C(Nc1ccccc1)Nc1ccnc(Cl)c1
active: [18] 50 µM | [7] 30.1 µM | [8] 13.7 µM | [9] 33.5 µM
not listed: [16] | [20]
inactive: all other assays above

COc1cnc(OC)n2nc(NS(=O)(=O)c3c(OCC(F)F)cccc3C(F)(F)F)nc12
inactive: [15] | [1] | [2] | [3] | [16] | [18] | [4] | [5] | [6] | [8] | [9] | [10] | [11] | [12] | [13] | [14]
active: [14] 0.016 µM

CC(C)C1(C)N=C(c2nc3ccccc3cc2C(=O)O)NC1=O (centres undefined)
not listed: [15] | [19]
inactive: all other assays above

Fc1ccc(Oc2ccnc3cc(Cl)cc(Cl)c23)cc1
active: [8] 3.83 µM | [11] 34.7 µM | [12] 31.2 µM | [13] 31.4 µM | [14] 28.8 µM
not listed: [7] | [16] | [19] | [20]
inactive: all other assays above

Oc1ccccc1-c1ccccc1
active: [6] 50 µM | [8] 32.7 µM and 26.2 µM | [9] 50 µM
inactive: [2] | [3] | [16] | [17] | [18] | [4] | [5] | [19] | [6] | [9] | [10] | [11] | [12] | [13] | [14]

C#CCOS(=O)OC1CCCCC1Oc1ccc(C(C)(C)C)cc1 (centres undefined)
active: [8] 1.19 µM | [9] 0.811 µM | [12] 7.03 µM | [13] 12.8 µM | [14] 27.7 µM
not listed: [15] | [17] | [18] | [19]
inactive: all other assays above

O=C(O)COc1nc(Cl)c(Cl)cc1Cl
active: [8] 19.1 µM
not listed: [1] | [2] | [15] | [17] | [19] | [20]
inactive: all other assays above

COc1nc(C)nc(NC(=O)NS(=O)(=O)c2ccccc2Cl)n1
not listed: [1] | [7] | [15] | [18] | [19] | [20]
inactive: all other assays above

CN(C)C(=S)SSC(=S)N(C)C
active: [11] 31.4 µM | [12] 29.4 µM | [13] 16.9 µM | [14] 33.1 µM
not listed: [3] | [15] | [16] | [17] | [19] | [20]
inactive: all other assays above
